Values joined by “and” are separate entries in the source; they are usually repeats but may differ in a detail not shown here. Equal values may be shown once. In all, about 260,000 compounds went through this assay and about 1,500 (0.58%) were called active. About 5% were inconclusive and are not listed.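 The calls were made as follows: active = inhibition above a set limit at one or more doses, reproduced on every date tested; inconclusive = results disagree between test dates, or hit never tested in dose response; inactive = the rest.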 These entries were drawn from the full list. Measured potencies and affinities stand elsewhere.
These compounds were tested against Virion infectivity factor (Human immunodeficiency virus type 1 group M subtype B (isolate BH10)) + Virion infectivity factor (Human immunodeficiency virus type 1 group M subtype B (isolate BRU/LAI)) + Virion infectivity factor (Human immunodeficiency virus type 1 group M subtype B (isolate PCV12)) + Virion infectivity factor (Human immunodeficiency virus type 1 group M subtype B (isolate HXB2)) + DNA dC->dU-editing enzyme APOBEC-3G (Homo sapiens) (UniProt P69720+P69721+P69722+P69723+Q9HC16) (assay: inhibitors of Vif binding to APOBEC3G peptide, primary screen, biochemical, TR-FRET, GST-Vif 1-94, biotin-A3G peptide, dose response retest (AID 1117319;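 also: Vif residues 1-94 fused to GST binding biotinylated APOBEC3G peptide 110-148; 0% = full assay without inhibitor and 100% = GST in place of GST-Vif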)). Details: active compounds read high.

inhibition, inactive:
COCCN(C(=O)COC(=O)c1cc2ccccc2cc1O)c1c(N)n(Cc2ccccc2)c(=O)[nH]c1=O 0.53%, CCOc1ccc(C(=O)Nc2ccc(N3CCCC3)cc2)cc1 -1.32%, CCOc1c(Cl)cc(CNc2ccc(N3CCCC3)cc2)cc1OC -0.34%, Cc1ccc2cc(CN(CCN(C)C)C(=S)Nc3ccccc3)c(=O)[nH]c2c1C 17%, CCOc1ccc(C2CC(=O)NC(SC)=C2C#N)cc1 (configuration not stated) -1.81%, CS/C(=N\S(=O)(=O)c1cccs1)Nc1ccc(Cl)cc1 3.6%, COc1ccc(C2C(C(=O)Nc3ccc(F)cc3)=C(C)Nc3nc(CCCO)nn32)cc1 (configuration not stated) -0.37%, COc1ccc(OC)c(C2C(C(=O)Nc3ccccc3OC)=C(C)Nc3nc(CCCO)nn32)c1 (configuration not stated) 18.4%, OCCN(CCO)c1ccc2ccccc2c1 9.83%, Nc1ccc(C(=O)N(CCO)CCO)cc1 2.26%, CN(CC(=O)Nc1ccc(F)cc1)C(=O)C1CCCC1 -2.12%, O=C(Cn1c(=O)n(Cc2ccco2)c(=O)c2c3c(sc21)CCCC3)Nc1ccccc1 -1.14%, O=c1c2c3c(sc2n(CCN2CCCCC2)c(=O)n1Cc1ccco1)CCCCC3 30.5%, FC(F)(F)c1cnc(Oc2ccc(-c3nnco3)cc2)c(Cl)c1 -4.28%, Oc1ccc(Br)cc1/C=N/n1c(COc2ccccc2)n[nH]c1=S 23.7%, Cc1ccc(S(=O)(=O)Cc2ccc(C(=O)NCc3cccs3)o2)cc1 2.29%, CSc1ccccc1NC(=O)c1cccnc1 -0.88%, CN=c1scc(C)n1/N=C/c1cc(Br)c(O)c(Br)c1 27.7%, CCN=c1scc(C)n1/N=C/c1cc(Br)c(O)c(OC)c1 10.6%, C=C(C)CN=c1scc(C)n1/N=C/c1ccco1 7.84%, CN=c1scc(C)n1/N=C/c1ccc(O)cc1O 6.79%, CN=c1scc(C)n1/N=C/c1ccc(O)cc1 3.18%, CCN=c1scc(C)n1/N=C/c1ccsc1 24.1%, O=C(Oc1coc(CSc2ncccn2)cc1=O)c1cccc([N+](=O)[O-])c1 -1.78%, O=C(Cc1ccccc1[N+](=O)[O-])NCC(=O)c1ccc2c(c1)OCO2 -9.24%, CC(CCc1ccccc1)N(C)CC(O)c1cccc([N+](=O)[O-])c1 (configuration not stated) -11.1%, Nc1ccn([C@@H]2O[C@H](CNCc3cccc(OC4CCCC4)c3)[C@@H](O)[C@H]2O)c(=O)n1 3.81%, COc1ccc([C@@H]2C[C@@H](c3ccccc3)Oc3cc(OC)cc(OC)c32)cc1 -2.19%, Clc1ccc(OCCCc2nc(-c3cccnc3)no2)c(Cl)c1 21.6%, N#Cc1c(N2CCN(c3ccc(F)cc3)CC2)nc(N)c2c(N)nc3c(c12)CC(=O)N3C1CC1 1.08%, CC(C)c1ccc(-c2nc(N3CCCCC3)[nH]c(=O)c2C#N)cc1 -2.18%, CN(CCC#N)C(=O)COC(=O)c1ccc(Cl)cc1O 6.5%, COc1ccc(-n2nnnc2-c2cnc3cc4c(cc3c2C)OCO4)cc1 2.05%, CCCCNC(=O)Cn1c2c(c(-c3ccccc3Cl)cc1=O)CCC2 11.2%, O=C(Cn1c2c(c(-c3ccccc3Cl)cc1=O)CCC2)NCCCN1CCOCC1 22.2%, CC(=O)c1ccc(NC(=S)N2CCCC(C(F)(F)F)C2)cc1 (configuration not stated) -3.97%, COC(=O)C1=C(C)Nc2[nH]c(=S)[nH]c(=O)c2C1c1ccc(O)cc1 (configuration not stated) -3.71%, Cc1ccc(C2C3=C(CCCC3=O)Nc3[nH]c(=S)[nH]c(=O)c32)cc1 (configuration not stated) 15.3%, COc1ccc(Nc2ccc([N+](=O)[O-])cc2[N+](=O)[O-])cc1 -7.01%, O=C(NC(=O)c1ccccc1)NC1(C(F)(F)F)OCCO1 -4.29%, O=C(NCC1CCCO1)C(c1cccnc1)N(C(=O)Cc1cccs1)c1ccccc1 (configuration not stated) 28.6%, COc1ccc2c(c1)C(=O)N(c1ccc(C)cc1)C(=O)C2 1.47%, Cc1ccc2c(c1)CC1(CN2C)C(=O)OC(C)(C)OC1=O 24.2%, CCc1ccc(N2C(=O)C3ON(c4ccccc4)C(c4ccco4)C3C2=O)cc1 (configuration not stated) -3.31%, O=C1NC(=O)C(=CC=Cc2ccccc2)S1 2.69%, CC1=NN(c2ccccc2)C(=O)/C1=C/C=C/c1ccccc1 5.22%, Cc1ccc(CC2S/C(=N/N=C/c3ccco3)NC2=O)cc1 (configuration not stated) 4.38%, CCOC(=O)C1=C(C)N(c2ccc(OCC)cc2)C(=O)/C1=C\c1ccco1 10.7%, Cc1n[nH]c(=O)n1-c1ccc(C(C)C)cc1 -7.48%, Cc1ccc(N2C(=O)c3n[nH]c(C)c3C2c2ccco2)cc1 (configuration not stated) -7.3% and 4.08%, CC(C)c1ccc(CN(C(=O)/C=C/c2ccco2)C2CCS(=O)(=O)C2)cc1 (configuration not stated) 30.9%, COc1ccc2[nH]c(C(=O)Nc3cccc(C)n3)cc2c1 -5.53%, CCOc1cc(C#N)ccc1OCC(=O)N1CCN(C(=O)c2cccs2)CC1 -1.5%, Cc1cccc(C)c1OCC(=O)NCC1CCCO1 (configuration not stated) -4.95%, CCOCCCNC(=O)/C=C1\Sc2ccccc2N(Cc2ccccc2F)C1=O -8.36%, CCOC(=O)c1ccccc1NS(=O)(=O)c1ccc(S(=O)(=O)N2CCCC2)cc1 2.58%, O=C(NNC(=O)c1cccc(-n2cccc2)c1)c1ccccc1 7.05%, COc1ccc(NC(=O)CN(C)C(=O)c2cccc(Oc3ccccc3)c2)cc1 -4.86%, Cc1ccc(C)c(NC(=O)CN(C)C(=O)c2cccc(N3C(=O)CCC3=O)c2)c1 -0.71%, CN(CC(=O)Nc1cccc(F)c1)C(=O)c1ccc(C(=O)c2ccccc2)cc1 0.25%, O=C(NNC(=O)c1cccc(-n2cccc2)c1)c1ccc(F)cc1 16%, CN(CC(=O)Nc1cccc(F)c1)C(=O)c1cccc(N2C(=O)CCC2=O)c1 -2.88%, Cc1ccc(C)c(NC(=O)CN(C)C(=O)c2cccc(S(=O)(=O)N(C)C)c2)c1 5.71%, COc1ccc(NC(=O)CN(C)C(=O)c2ccc3ccccc3c2)cc1 7.66%, O=C(CCCCn1ccc(=O)[nH]c1=O)Nc1ccc(O)c(C(=O)O)c1 -11.5%, Cc1ccsc1-c1nc(CN(C)C(C2CC2)C2CC2)c(C)o1 4.23%, COc1cc2c(cc1OC)CN(Cc1nc3ccsc3c(=O)[nH]1)CC2 7.56%, COc1ccc(N2CCN(Cc3nc4c(c(=O)[nH]c(=O)n4C)n3CC(C)=O)CC2)cc1 8.98%, Cc1ccc(SCC(=O)Nc2ccc(N3CCOCC3)cc2)cc1C -8.83%, COc1ccc(NC(=O)NNS(=O)(=O)c2ccc(OC)c(OC)c2)c(OC)c1 5.71%, O=C(Nc1ccc(S(=O)(=O)N2CCCCC2)cc1)c1ccccc1Cl 0.17%, Cc1ccc(CSCC(=O)NCc2ccc3c(c2)OCO3)cc1 14.3%, COc1cc2c(cc1OC)CN(C(=O)c1cccc(S(=O)(=O)N3CCc4ccccc43)c1)CC2 8.84%, CCN(CC(=O)Nc1c(F)cccc1F)C(=O)c1cccc(-n2cnnn2)c1 -3.65%, Cc1cccc(C)c1NC(=O)CN(C)C(=O)c1cccc(-n2cccc2)c1 9.97%, O=C(CNC(=O)c1cccc(-n2cccc2)c1)Nc1ccccc1Br 4.99%, CN(CC(=O)Nc1ccccc1Cl)C(=O)c1cccc(-n2cccc2)c1 -0.39%, Cc1ccc(NC(=O)CN(C)C(=O)c2cccc(Br)c2)cc1 -1.1%, CCN(CC(=O)Nc1ccc(NC(C)=O)cc1)C(=O)c1cccc(-n2cccc2)c1 16.2%, CN(CC(=O)Nc1ccccc1C(F)(F)F)C(=O)c1cccc(-n2cccc2)c1 6.51%, Cc1cccc(NC(=O)CNC(=O)c2ccc3nc[nH]c3c2)c1C 9.97%, O=C(CCNS(=O)(=O)c1ccc(F)cc1)N1CCN(c2ncccn2)CC1 -6.24%, Cc1oc2cc3oc(=O)c(CCC(=O)NCCC(=O)O)c(C)c3cc2c1C 2.04%, O=C(O)c1cccc2c1C(=O)c1cc([N+](=O)[O-])cc([N+](=O)[O-])c1-2 6.48%, COc1ccc(C2c3ccsc3CCN2C(=O)NC(C)(C)C)cc1 (configuration not stated) -4.12%, COCCN(C(=O)COC(=O)CCOc1ccccc1)c1c(N)n(Cc2ccccc2)c(=O)[nH]c1=O 0.29%, COc1ccc(NC(=O)CSc2ncnc3c2cnn3Cc2ccccc2)cc1OC 23.2%, O=C(Nc1cccc2ccccc12)N1CCN(Cc2ccccc2)CC1 20.5%, COC(=O)CSc1nnc(-c2ccccn2)n1N -2.48%, CCOC(=O)N1CCN(CC(=O)Nc2ccc(OC)cc2)CC1 -0.76%, Cc1ccc(C(CC(=O)N2CCCCC2)c2ccccc2)c(O)c1C (configuration not stated) -1.48%, COc1cc(Cl)c(C)cc1NC(=O)CN1C(=O)C2CCCCC2C1=O (configuration not stated) -15.8%

— PubChem BioAssay AID1117319 (Southern Research Institute, 2015)
